# Reference: the supplement of paper PMC4466140
# Columns and labels:
# Experiment in all cases: SPOT peptide array binding signal intensity (averaged, normalized) (arbitrary units (background-subtracted, floor 0; scale differs between SH3 domains)); higher = stronger binding of the SH3 domain to the peptide
# [1] = molecular target: AgAbp1
# Method in brief: (§1)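 Cellulose membranes carried synthetic 15-mer peptides with cysteines swapped for serines. These were incubated overnight at 4°C with 10 μg/ml of GST-fused SH3 domains from four yeast species in TBS-based blocking buffer. Binding signal, detected with anti-GST antibody and quantified in Genespotter, is the normalized, background-subtracted spot intensity averaged over replicates, in arbitrary units specific to each domain.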
# [2] = molecular target: AgBbc1
# Method in brief: as §1
# [3] = molecular target: AgBem1-D1
# Method in brief: as §1
# [4] = molecular target: AgBzz1-D1
# Method in brief: as §1
# [5] = molecular target: AgBzz1-D2
# Method in brief: as §1
# [6] = molecular target: AgCyk3
# Method in brief: as §1
# [7] = molecular target: AgFus1
# Method in brief: as §1
# [8] = molecular target: AgHof1
# Method in brief: as §1
# [9] = molecular target: AgHse1
# Method in brief: as §1
# [10] = molecular target: AgLsb1
# Method in brief: as §1
# [11] = molecular target: AgLsb4
# Method in brief: as §1
# [12] = molecular target: AgMyo5
# Method in brief: as §1
# [13] = molecular target: AgNbp2
# Method in brief: as §1
# [14] = molecular target: AgRvs167
# Method in brief: as §1
# [15] = molecular target: AgSho1
# Method in brief: as §1
# [16] = molecular target: AgSla1-D1-D2
# Method in brief: as §1
# [17] = molecular target: AgSla1-D3
# Method in brief: as §1
# [18] = molecular target: CaAbp1-D1
# Method in brief: as §1
# [19] = molecular target: CaAbp1-D2
# Method in brief: as §1
# [20] = molecular target: CaBbc1
# Method in brief: as §1
# [21] = molecular target: CaBem1-D1
# Method in brief: as §1
# [22] = molecular target: CaBzz1-D1
# Method in brief: as §1
# [23] = molecular target: CaBzz1-D2
# Method in brief: as §1
# [24] = molecular target: CaCyk3
# Method in brief: as §1
# [25] = molecular target: CaFus1
# Method in brief: as §1
# [26] = molecular target: CaHof1
# Method in brief: as §1
# [27] = molecular target: CaHse1
# Method in brief: as §1
# [28] = molecular target: CaLsb1
# Method in brief: as §1
# [29] = molecular target: CaLsb4
# Method in brief: as §1
# [30] = molecular target: CaMyo5
# Method in brief: as §1
# [31] = molecular target: CaNbp2
# Method in brief: as §1
# [32] = molecular target: CaRvs167
# Method in brief: as §1
# [33] = molecular target: CaRvs167-3
# Method in brief: as §1
# [34] = molecular target: CaSho1
# Method in brief: as §1
# [35] = molecular target: CaSla1-D1-D2
# Method in brief: as §1
# [36] = molecular target: CaSla1-D3
# Method in brief: as §1
# [37] = molecular target: ScAbp1
# Method in brief: as §1
# [38] = molecular target: ScBbc1
# Method in brief: as §1
# [39] = molecular target: ScBem1-D1
# Method in brief: as §1
# [40] = molecular target: ScBzz1-D1
# Method in brief: as §1
# [41] = molecular target: ScBzz1-D2
# Method in brief: as §1
# [42] = molecular target: ScCyk3
# Method in brief: as §1
# [43] = molecular target: ScFus1
# Method in brief: as §1
# [44] = molecular target: ScHof1
# Method in brief: as §1
# [45] = molecular target: ScHse1
# Method in brief: as §1
# [46] = molecular target: ScLsb1
# Method in brief: as §1
# [47] = molecular target: ScLsb2
# Method in brief: as §1
# [48] = molecular target: ScLsb3
# Method in brief: as §1
# [49] = molecular target: ScLsb4
# Method in brief: as §1
# [50] = molecular target: ScMyo3
# Method in brief: as §1
# [51] = molecular target: ScMyo5
# Method in brief: as §1
# [52] = molecular target: ScNbp2
# Method in brief: as §1
# [53] = molecular target: ScPex13
# Method in brief: as §1
# [54] = molecular target: ScRvs167
# Method in brief: as §1
# [55] = molecular target: ScSho1
# Method in brief: as §1
# [56] = molecular target: ScSla1-D1-D2
# Method in brief: as §1
# [57] = molecular target: ScSla1-D3
# Method in brief: as §1
# [58] = molecular target: SpAbp1-D1
# Method in brief: as §1
# [59] = molecular target: SpBbc1
# Method in brief: as §1
# [60] = molecular target: SpBzz1-D1
# Method in brief: as §1
# [61] = molecular target: SpBzz1-D2
# Method in brief: as §1
# [62] = molecular target: SpCyk3
# Method in brief: as §1
# [63] = molecular target: SpHof1
# Method in brief: as §1
# [64] = molecular target: SpHof1-2
# Method in brief: as §1
# [65] = molecular target: SpHof1-3
# Method in brief: as §1
# [66] = molecular target: SpHse1
# Method in brief: as §1
# [67] = molecular target: SpLsb1
# Method in brief: as §1
# [68] = molecular target: SpLsb4
# Method in brief: as §1
# [69] = molecular target: SpMyo1
# Method in brief: as §1
# [70] = molecular target: SpNbp2
# Method in brief: as §1
# [71] = molecular target: SpPex13
# Method in brief: as §1
# [72] = molecular target: SpRvs167
# Method in brief: as §1
# [73] = molecular target: SpSla1-D1-D2
# Method in brief: as §1
# [74] = molecular target: SpSla1-D3
# Method in brief: as §1
binder,measurement,setting,value
NRARYLPQNPDIIAG,SPOT peptide array binding signal intensity,[1],≤ 0
same,SPOT peptide array binding signal intensity,[2],≤ 0
same,SPOT peptide array binding signal intensity,[3],≤ 0
same,SPOT peptide array binding signal intensity,[4],9
same,SPOT peptide array binding signal intensity,[5],19
same,SPOT peptide array binding signal intensity,[6],≤ 0
same,SPOT peptide array binding signal intensity,[7],8
same,SPOT peptide array binding signal intensity,[8],3.5
same,SPOT peptide array binding signal intensity,[9],85
same,SPOT peptide array binding signal intensity,[10],1
same,SPOT peptide array binding signal intensity,[11],7
same,SPOT peptide array binding signal intensity,[12],0.5
same,SPOT peptide array binding signal intensity,[13],≤ 0
same,SPOT peptide array binding signal intensity,[14],0.5
same,SPOT peptide array binding signal intensity,[15],1
same,SPOT peptide array binding signal intensity,[16],2
same,SPOT peptide array binding signal intensity,[17],3.25
same,SPOT peptide array binding signal intensity,[18],≤ 0
same,SPOT peptide array binding signal intensity,[19],≤ 0
same,SPOT peptide array binding signal intensity,[20],≤ 0
same,SPOT peptide array binding signal intensity,[21],≤ 0
same,SPOT peptide array binding signal intensity,[22],58
same,SPOT peptide array binding signal intensity,[23],26.5
same,SPOT peptide array binding signal intensity,[24],≤ 0
same,SPOT peptide array binding signal intensity,[25],29
same,SPOT peptide array binding signal intensity,[26],≤ 0
same,SPOT peptide array binding signal intensity,[27],13.8
same,SPOT peptide array binding signal intensity,[28],1
same,SPOT peptide array binding signal intensity,[29],4
same,SPOT peptide array binding signal intensity,[30],4.25
same,SPOT peptide array binding signal intensity,[31],59
same,SPOT peptide array binding signal intensity,[32],4.17
same,SPOT peptide array binding signal intensity,[33],1.75
same,SPOT peptide array binding signal intensity,[34],17.5
same,SPOT peptide array binding signal intensity,[35],≤ 0
same,SPOT peptide array binding signal intensity,[36],≤ 0
same,SPOT peptide array binding signal intensity,[37],7.5
same,SPOT peptide array binding signal intensity,[38],≤ 0
same,SPOT peptide array binding signal intensity,[39],7
same,SPOT peptide array binding signal intensity,[40],7
same,SPOT peptide array binding signal intensity,[41],≤ 0
same,SPOT peptide array binding signal intensity,[42],3
same,SPOT peptide array binding signal intensity,[43],≤ 0
same,SPOT peptide array binding signal intensity,[44],1.5
same,SPOT peptide array binding signal intensity,[45],647
same,SPOT peptide array binding signal intensity,[46],1.5
same,SPOT peptide array binding signal intensity,[47],≤ 0
same,SPOT peptide array binding signal intensity,[48],58
same,SPOT peptide array binding signal intensity,[49],≤ 0
same,SPOT peptide array binding signal intensity,[50],≤ 0
same,SPOT peptide array binding signal intensity,[51],9.25
same,SPOT peptide array binding signal intensity,[52],≤ 0
same,SPOT peptide array binding signal intensity,[53],2.75
same,SPOT peptide array binding signal intensity,[54],5.83
same,SPOT peptide array binding signal intensity,[55],87.5
same,SPOT peptide array binding signal intensity,[56],≤ 0
same,SPOT peptide array binding signal intensity,[57],≤ 0
same,SPOT peptide array binding signal intensity,[58],≤ 0
same,SPOT peptide array binding signal intensity,[59],≤ 0
same,SPOT peptide array binding signal intensity,[60],31.5
same,SPOT peptide array binding signal intensity,[61],0.75
same,SPOT peptide array binding signal intensity,[62],≤ 0
same,SPOT peptide array binding signal intensity,[63],32.8
same,SPOT peptide array binding signal intensity,[64],13
same,SPOT peptide array binding signal intensity,[65],251
same,SPOT peptide array binding signal intensity,[66],204
same,SPOT peptide array binding signal intensity,[67],2
same,SPOT peptide array binding signal intensity,[68],38
same,SPOT peptide array binding signal intensity,[69],7
same,SPOT peptide array binding signal intensity,[70],3
same,SPOT peptide array binding signal intensity,[71],1
same,SPOT peptide array binding signal intensity,[72],5.67
same,SPOT peptide array binding signal intensity,[73],≤ 0
same,SPOT peptide array binding signal intensity,[74],≤ 0
LLGRKRPVMERVVDI,SPOT peptide array binding signal intensity,[1],≤ 0
same,SPOT peptide array binding signal intensity,[2],27
same,SPOT peptide array binding signal intensity,[3],41
same,SPOT peptide array binding signal intensity,[4],47
same,SPOT peptide array binding signal intensity,[5],35
same,SPOT peptide array binding signal intensity,[6],1
same,SPOT peptide array binding signal intensity,[7],142
same,SPOT peptide array binding signal intensity,[8],2.5
same,SPOT peptide array binding signal intensity,[9],586
same,SPOT peptide array binding signal intensity,[10],0.25
same,SPOT peptide array binding signal intensity,[11],65.5
same,SPOT peptide array binding signal intensity,[12],3.5
same,SPOT peptide array binding signal intensity,[13],144
same,SPOT peptide array binding signal intensity,[14],3.67
same,SPOT peptide array binding signal intensity,[15],76.5
same,SPOT peptide array binding signal intensity,[16],18
same,SPOT peptide array binding signal intensity,[17],0.5
same,SPOT peptide array binding signal intensity,[18],21
same,SPOT peptide array binding signal intensity,[19],51
same,SPOT peptide array binding signal intensity,[20],99.5
same,SPOT peptide array binding signal intensity,[21],60.5
same,SPOT peptide array binding signal intensity,[22],236
same,SPOT peptide array binding signal intensity,[23],63.5
same,SPOT peptide array binding signal intensity,[24],46
same,SPOT peptide array binding signal intensity,[25],398
same,SPOT peptide array binding signal intensity,[26],0.5
same,SPOT peptide array binding signal intensity,[27],54
same,SPOT peptide array binding signal intensity,[28],≤ 0
same,SPOT peptide array binding signal intensity,[29],163
same,SPOT peptide array binding signal intensity,[30],10.8
TKPTPPPKPSHLKPK,SPOT peptide array binding signal intensity,[61],≤ 0
same,SPOT peptide array binding signal intensity,[62],≤ 0
same,SPOT peptide array binding signal intensity,[63],2
same,SPOT peptide array binding signal intensity,[64],≤ 0
same,SPOT peptide array binding signal intensity,[65],64
same,SPOT peptide array binding signal intensity,[66],9.25
same,SPOT peptide array binding signal intensity,[67],251
same,SPOT peptide array binding signal intensity,[68],43.5
same,SPOT peptide array binding signal intensity,[69],≤ 0
same,SPOT peptide array binding signal intensity,[70],2.5
same,SPOT peptide array binding signal intensity,[71],7
same,SPOT peptide array binding signal intensity,[72],142
same,SPOT peptide array binding signal intensity,[73],≤ 0
same,SPOT peptide array binding signal intensity,[74],2.5
